From PubChem BioAssay (EPA / NIEHS)
Results filed as inconclusive are left out. Calls of active or inactive are those of the source. The calls were made as follows, unless noted: active = hit-call score of the fitted dose curve at least 0.9, where 1 is the maximum; inactive = score below 0.9.

Experiments:
[1] = ACEA_ER_80hr: ACEA Biosciences xCELLigence Real-Time Cell Analysis on Estrogen Receptor Agonism for Proliferation (AID 2282667; active = hit-call score of the fitted dose curve at least 0.9, where 1 is the maximum); conditions: T47D proliferation, impedance (xCELLigence), 80 h
Procedure, shortened: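 Estrogen-driven proliferation is captured as electrode impedance in T47D cells 80 h after compound addition. Test articles ran at 8 concentrations, 1:4 dilutions from 100 uM final, in two replicate plates.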

[2] = molecular target: CCAAT/enhancer-binding protein beta (Homo sapiens) (UniProt P17676); test: ATG_C_EBP_CIS: Attagene CIS-FACTORIAL HepG2 Assay for human CCAAT/Enhancer Binding Protein (C/EBP) beta (AID 2282927); conditions: HepG2 Attagene cis-factorial transcription factor reporter; actives raise or lower the signal
Chain of CCAAT/enhancer-binding protein beta (Homo sapiens) (P17676 whole entry, looked up): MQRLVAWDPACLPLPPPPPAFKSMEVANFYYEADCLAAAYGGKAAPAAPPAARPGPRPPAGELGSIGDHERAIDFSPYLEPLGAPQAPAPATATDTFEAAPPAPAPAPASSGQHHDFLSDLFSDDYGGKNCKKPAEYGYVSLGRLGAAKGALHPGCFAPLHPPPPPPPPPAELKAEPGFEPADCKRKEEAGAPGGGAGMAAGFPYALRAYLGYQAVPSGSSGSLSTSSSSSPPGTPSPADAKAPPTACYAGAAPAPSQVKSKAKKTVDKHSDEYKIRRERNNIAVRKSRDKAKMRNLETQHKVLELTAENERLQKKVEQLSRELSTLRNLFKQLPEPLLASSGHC
Procedure, shortened: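 Endogenous transcription factor activity in human liver HepG2 cells is inferred from induction of a CEBPB-linked reporter mRNA. Exposure lasts 24 h; activity is fitted in both directions relative to DMSO.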

[3] = ATG_CMV_CIS: Attagene CIS-FACTORIAL HepG2 Assay for human CMV (Internal Marker) (AID 2282928); conditions: HepG2 CMV promoter reporter, transcription factor profiling; actives raise or lower the signal;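 also: endpoint acts as a background internal control marker rather than a target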
Procedure, shortened: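 24 h chemical treatment, HepG2 with transient multi-reporter transfection; RNA → oligo(dT) RT → PCR → 6-FAM extension → HpaI digest → CE fluorescence. Bidirectional fit, DMSO negative control.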

[4] = ATG_DR4_LXR_CIS: Attagene CIS-FACTORIAL HepG2 Assay for human Liver X Receptor (LXR), DR4 submotif (AID 2282929); conditions: HepG2 Attagene DR4 cis-reporter, mRNA transcription; actives raise or lower the signal
Procedure, shortened: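 HepG2 cells were transiently transfected with multiple cis-regulated reporter units and dosed for 24 hours. The DR4 reporter mRNA was quantified by RT-PCR, 6-FAM labelling and capillary electrophoresis. Bidirectional fits used DMSO as baseline.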

[5] = molecular target: Aryl hydrocarbon receptor (Homo sapiens) (UniProt P35869); test: ATG_Ahr_CIS: Attagene CIS-FACTORIAL HepG2 Assay for human Aryl Hydrocarbon Receptor (Ahr) (AID 2282930); conditions: HepG2 AhR cis-factorial reporter transcription; actives raise or lower the signal
Chain of Aryl hydrocarbon receptor (Homo sapiens) (P35869 whole entry, looked up): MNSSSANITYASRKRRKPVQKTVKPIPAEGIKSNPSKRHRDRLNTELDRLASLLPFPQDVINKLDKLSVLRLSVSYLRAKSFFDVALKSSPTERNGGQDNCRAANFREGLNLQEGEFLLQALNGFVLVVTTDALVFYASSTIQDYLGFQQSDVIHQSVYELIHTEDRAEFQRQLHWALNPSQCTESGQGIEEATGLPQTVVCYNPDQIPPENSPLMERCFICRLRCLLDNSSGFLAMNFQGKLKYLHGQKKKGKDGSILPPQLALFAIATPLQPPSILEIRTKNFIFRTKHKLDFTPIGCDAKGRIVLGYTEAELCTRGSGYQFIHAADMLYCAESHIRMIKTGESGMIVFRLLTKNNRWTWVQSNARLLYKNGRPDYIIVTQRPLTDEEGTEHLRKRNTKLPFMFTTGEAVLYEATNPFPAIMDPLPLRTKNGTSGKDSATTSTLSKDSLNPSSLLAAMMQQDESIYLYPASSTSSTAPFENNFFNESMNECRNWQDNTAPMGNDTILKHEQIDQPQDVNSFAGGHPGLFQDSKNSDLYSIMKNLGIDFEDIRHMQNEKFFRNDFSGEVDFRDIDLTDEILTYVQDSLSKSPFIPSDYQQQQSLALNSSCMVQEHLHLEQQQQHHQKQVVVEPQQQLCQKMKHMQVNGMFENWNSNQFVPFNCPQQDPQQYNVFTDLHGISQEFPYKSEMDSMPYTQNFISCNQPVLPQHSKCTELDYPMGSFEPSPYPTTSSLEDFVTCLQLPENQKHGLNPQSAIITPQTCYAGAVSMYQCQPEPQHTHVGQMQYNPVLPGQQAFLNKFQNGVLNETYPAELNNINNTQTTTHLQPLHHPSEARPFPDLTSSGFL
Procedure, shortened: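 Transient MRTU transfection of HepG2 → 24 h compound exposure → total RNA, oligo(dT) RT → PCR, 6-FAM extension, HpaI cut → CE fluorescence. DMSO = baseline; bidirectional curve fit.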

[6] = ATG_AP_1_CIS: Attagene CIS-FACTORIAL HepG2 Assay for human Activator Protein 1 (AP-1) (AID 2282931); conditions: HepG2 Attagene cis-factorial AP-1 reporter mRNA; actives raise or lower the signal
Procedure, shortened: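 HepG2 cells transiently transfected with cis-element-driven reporter transcription units, dosed for 24 hours. Reporter mRNA measured by RT-PCR, 6-FAM labelling, HpaI digestion and capillary electrophoresis. Bidirectional fitting against DMSO baseline.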

[7] = ATG_BRE_CIS: Attagene CIS-FACTORIAL HepG2 Assay for human Bone Morphogenetic Protein (BMP) Response Element (BRE) (AID 2282933); conditions: HepG2 BMP response element reporter, Attagene transcription factor profiling; actives raise or lower the signal
Procedure, shortened: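 Read-out: reporter mRNA induction quantified by RT-PCR and capillary electrophoresis after 24 h chemical exposure of transfected HepG2 cells. Endogenous factor activity on the BMP response element; gain or loss fitted against DMSO baseline.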

[8] = molecular target: Retinoic acid receptor alpha (Homo sapiens) (UniProt P10276); test: ATG_DR5_RAR_CIS: Attagene CIS-FACTORIAL HepG2 Assay for human Retinoic Acid Receptor Alpha (RARE), DR5 submotif (AID 2282934); conditions: HepG2 Attagene cis-factorial RARE DR5 reporter, mRNA; actives raise or lower the signal;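 as to AC50: reporter responds to endogenous RAR alpha beta and gamma in HepG2 not RARA alone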
Chain of Retinoic acid receptor alpha (Homo sapiens) (P10276 whole entry, looked up): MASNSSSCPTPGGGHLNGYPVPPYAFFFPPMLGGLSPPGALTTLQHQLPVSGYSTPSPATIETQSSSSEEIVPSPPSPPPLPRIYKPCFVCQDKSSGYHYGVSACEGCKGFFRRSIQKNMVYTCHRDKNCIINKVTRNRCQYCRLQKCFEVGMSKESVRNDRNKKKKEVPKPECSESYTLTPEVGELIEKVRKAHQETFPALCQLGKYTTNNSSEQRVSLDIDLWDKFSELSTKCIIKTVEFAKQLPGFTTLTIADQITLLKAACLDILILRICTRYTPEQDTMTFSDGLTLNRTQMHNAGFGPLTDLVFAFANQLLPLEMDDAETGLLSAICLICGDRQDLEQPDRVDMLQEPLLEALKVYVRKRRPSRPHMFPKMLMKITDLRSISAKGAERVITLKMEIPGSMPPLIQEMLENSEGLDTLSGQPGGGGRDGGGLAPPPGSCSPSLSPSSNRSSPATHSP
Procedure, shortened: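 Transient MRTU transfection of HepG2; 24 h compound treatment; TriZol RNA, oligo(dT) RT, PCR, FAM labelling, capillary electrophoresis. Bidirectional fit vs DMSO. Endogenous TF activity at DR5 RARE.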

[9] = molecular target: Transcription factor E2F1 (Homo sapiens) (UniProt Q01094); test: ATG_E2F_CIS: Attagene CIS-FACTORIAL HepG2 Assay for human E2F Transcription Factor 1 (AID 2282935); conditions: HepG2 Attagene cis-reporter, E2F reporter RNA transcripts; actives raise or lower the signal
Chain of Transcription factor E2F1 (Homo sapiens) (Q01094 whole entry, looked up): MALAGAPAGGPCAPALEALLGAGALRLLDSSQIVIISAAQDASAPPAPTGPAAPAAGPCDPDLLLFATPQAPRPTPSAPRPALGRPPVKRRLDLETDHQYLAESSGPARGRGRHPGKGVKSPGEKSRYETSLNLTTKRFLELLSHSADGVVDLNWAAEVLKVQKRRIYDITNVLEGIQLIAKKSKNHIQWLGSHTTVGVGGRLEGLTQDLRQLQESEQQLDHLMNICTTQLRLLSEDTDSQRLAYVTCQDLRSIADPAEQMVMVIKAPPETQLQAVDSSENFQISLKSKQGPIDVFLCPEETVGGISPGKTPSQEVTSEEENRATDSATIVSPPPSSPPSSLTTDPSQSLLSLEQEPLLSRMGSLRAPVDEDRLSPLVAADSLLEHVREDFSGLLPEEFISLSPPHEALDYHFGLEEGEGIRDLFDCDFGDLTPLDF
Procedure, shortened: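 Fluorescent RT-PCR products, digested with HpaI for 2 h at 37 C, are separated by capillary electrophoresis. Source RNA comes from transfected HepG2 cultures treated for 24 h.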

[10] = ATG_E_Box_CIS: Attagene CIS-FACTORIAL HepG2 Assay for human Enhancer Box (E-box) (AID 2282936); conditions: HepG2 E-box cis-reporter transcription, actives raise or lower the signal
Procedure, shortened: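 Fluorescent reporter fragments separated by capillary electrophoresis gave the signal; mRNA came from HepG2 cells transfected with cis-element reporters and treated 24 h. Curves fitted bidirectionally relative to DMSO controls.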

[11] = ATG_M_61_CIS: Attagene CIS-FACTORIAL HepG2 Assay for M61 Transcription Factor (Internal Marker) (AID 2282937); conditions: HepG2 Attagene CIS-FACTORIAL M61 internal marker reporter; actives raise or lower the signal
Procedure, shortened: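 HepG2 cells transiently transfected with multiplexed cis-promoter reporter units reporting endogenous transcription factor activity, measured 24 h after dosing. Reporter mRNA quantified by RT-PCR and capillary electrophoresis; bidirectional fit against DMSO baseline.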

[12] = ATG_EGR_CIS: Attagene CIS-FACTORIAL HepG2 Assay for human Early Growth Response 1 (EGR1) (AID 2282938); conditions: HepG2 Attagene CIS-FACTORIAL EGR reporter mRNA; actives raise or lower the signal
Procedure, shortened: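 HepG2 cells transiently transfected with cis-element-driven multiplexed reporter units, dosed for 24 h. EGR1-element reporter mRNA quantified by RT-PCR, 6-FAM labelling, HpaI digestion and capillary electrophoresis; bidirectional fit versus DMSO.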

[13] = ATG_M_19_CIS: Attagene CIS-FACTORIAL HepG2 Assay for M19 Transcription Factor (Internal Marker) (AID 2282939); conditions: HepG2 Attagene CIS-FACTORIAL M19 internal marker reporter; actives raise or lower the signal
Procedure, shortened: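 Readout: fluorescent reporter-transcript fragments by capillary electrophoresis after RT-PCR. Human HepG2 liver cells carried transfected MRTU constructs reporting endogenous transcription-factor activity; exposure 24 h. Gain or loss of signal fitted relative to DMSO.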

[14] = ATG_ERE_CIS: Attagene CIS-FACTORIAL HepG2 Assay for Estrogen Response Element (ERE) (AID 2282940); conditions: HepG2 ERE cis-reporter, Attagene RNA transcript; actives raise or lower the signal
Procedure, shortened: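 Readout: reporter mRNA induction by RT-PCR, FAM-labelled primer extension, HpaI digestion and capillary electrophoresis, 24 h after dosing transfected HepG2 cells. Endogenous transcription factors act on cis-element-regulated reporters. Gain or loss fitted against DMSO.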

[15] = ATG_Ets_CIS: Attagene CIS-FACTORIAL HepG2 Assay for human Erythroblast Transformation Specific (ETS) (AID 2282941); conditions: HepG2 ETS cis-reporter transcription, actives raise or lower the signal
Procedure, shortened: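 Cis-regulated reporter mRNA induction in HepG2 (transient transfection), 24 h exposure, RT-PCR plus capillary electrophoresis detection; DMSO serves as negative control and baseline.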

[16] = molecular target: Hepatocyte nuclear factor 3-beta (Homo sapiens) (UniProt Q9Y261); test: ATG_FoxA2_CIS: Attagene CIS-FACTORIAL HepG2 Assay for human Forkhead box A2 (FOXA2) (AID 2282942); conditions: HepG2 cis-reporter transcription factor activity, 24 h; actives raise or lower the signal
Chain of Hepatocyte nuclear factor 3-beta (Homo sapiens) (Q9Y261 whole entry, looked up): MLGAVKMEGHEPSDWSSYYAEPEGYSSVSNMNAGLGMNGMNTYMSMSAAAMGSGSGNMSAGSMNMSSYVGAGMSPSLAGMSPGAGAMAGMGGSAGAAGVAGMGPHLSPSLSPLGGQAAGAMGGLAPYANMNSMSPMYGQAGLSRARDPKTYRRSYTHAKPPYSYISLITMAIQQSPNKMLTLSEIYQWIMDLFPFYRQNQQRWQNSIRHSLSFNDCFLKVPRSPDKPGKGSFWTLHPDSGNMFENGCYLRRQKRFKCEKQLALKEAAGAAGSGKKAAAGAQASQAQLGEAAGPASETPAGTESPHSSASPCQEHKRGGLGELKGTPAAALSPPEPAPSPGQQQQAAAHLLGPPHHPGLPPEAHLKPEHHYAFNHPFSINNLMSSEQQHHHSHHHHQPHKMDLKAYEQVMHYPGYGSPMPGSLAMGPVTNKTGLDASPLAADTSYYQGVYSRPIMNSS
Procedure, shortened: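 HepG2 transiently transfected with a multiplexed cis-promoter reporter library read endogenous FOXA2 activity. After 24 h compound exposure, reporter mRNA was quantified by RT-PCR, HpaI digestion and capillary electrophoresis. Bidirectional fit against DMSO.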

[17] = ATG_FoxO_CIS: Attagene CIS-FACTORIAL HepG2 Assay for human Forkhead box O (FoxO) (AID 2282943); conditions: HepG2 Attagene cis-reporter, FoxO element, mRNA; actives raise or lower the signal
Procedure, shortened: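 HepG2, transient MRTU transfection (cis element, endogenous TFs). Dose 24 h. TriZol RNA → oligo(dT) RT → PCR → 6-FAM primer extension → HpaI cut → CE. Gain/loss vs DMSO.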

[18] = ATG_GATA_CIS: Attagene CIS-FACTORIAL HepG2 Assay for human GATA Binding Protein (AID 2282944); conditions: HepG2 GATA cis-element reporter, Attagene multiplex mRNA; actives raise or lower the signal
Procedure, shortened: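 Read-out: fluorescent reporter mRNA fragments resolved by capillary electrophoresis after RT-PCR. Human liver HepG2 cells carried transiently transfected cis-regulated reporter constructs; chemicals incubated 24 h; gain or loss of signal fitted relative to DMSO.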

[19] = ATG_AP_2_CIS: Attagene CIS-FACTORIAL HepG2 Assay for human Activator Protein 2 (AP-2) (AID 2282932); conditions: HepG2 AP-2 cis-reporter, Attagene transcription factor profiling; actives raise or lower the signal
Procedure, shortened: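 Transiently transfected HepG2 cells are exposed to chemical for 24 h. Reporter transcripts are then measured as fluorescence following RT-PCR and capillary separation, and gain- or loss-of-signal is fitted relative to DMSO.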

Measured: AC50

O=C(O)C(F)(F)C(F)(F)C(F)(F)C(F)(F)C(=O)O
not listed: [19]
inactive: all other assays above

CC(C)(C)C1CCC(=O)CC1
active: [4] 160 µM
not listed: [2] | [7] | [11] | [15] | [17]
inactive: all other assays above

CC(=O)/C=C/C1C(C)=CCCC1(C)C (stereo not drawn)
active: [14] 44.7 µM
not listed: [8]
inactive: all other assays above

CO[Si](CCCS)(OC)OC
active: [14] 68.7 µM
not listed: [15] | [17]
inactive: all other assays above

Cc1noc(NS(=O)(=O)c2ccc(N)cc2)c1C
not listed: [11]
inactive: all other assays above

C=C(C)C(=O)OCCCCCCCCCCCC
active: [3] 100 µM
not listed: [5] | [6]
inactive: all other assays above

O=S(=O)(O)c1ccc(N=Nc2c(O)ccc3ccccc23)cc1
active: [5] 1.3 µM | [14] 33.5 µM | [16] 7.83 µM
not listed: [10]
inactive: all other assays above

COC(=O)c1ccc(C(=O)OC)c(C(=O)OC)c1
not listed: [17] | [19]
inactive: all other assays above

C[Si](C)(C)N[Si](C)(C)C
inactive: all assays above

CCCCOCCOCCOC(C)=O
inactive: all assays above

CC(C)CCCCCOC(=O)CS
inactive: all assays above

COC(C=C(C)CCC=C(C)C)OC
not listed: [4] | [5] | [6] | [7]
inactive: all other assays above

c1ccc2c(c1)[nH]c1ccccc12
active: [5] 18 µM
not listed: [2] | [12]
inactive: all other assays above

C=CC(=O)O[C@H]1C[C@@H]2CC[C@@]1(C)C2(C)C
inactive: [1] | [2] | [3] | [5] | [9] | [15] | [16] | [18]
active: [19] 100 µM | [8] 177 µM | [10] 25.3 µM | [13] 157 µM | [14] 24.9 µM

CC1=CC=C(C(C)C)CC1
not listed: [8] | [10]
inactive: all other assays above

CCCC1CCCC(=O)O1 (stereo not drawn)
active: [14] 21.3 µM
not listed: [8]
inactive: all other assays above

CC(=O)OC/C=C(/C)CCC=C(C)C
not listed: [2] | [8] | [11]
inactive: all other assays above

CCCCC(=O)O
not listed: [7] | [15] | [17]
inactive: all other assays above

O=C(O[C@@H]1Cc2c(O)cc(O)cc2O[C@@H]1c1cc(O)c(O)c(O)c1)c1cc(O)c(O)c(O)c1
active: [3] 20.8 µM | [6] 72.5 µM | [7] 3.86 µM
not listed: [10] | [15]
inactive: all other assays above

COc1cc(C)ccc1O
not listed: [7] | [8] | [12] | [15]
inactive: all other assays above
